The campaign covered roughly 310,000 compounds. About 14,000 (4.5%) showed an effect of 50% or more. Effects have a minus sign here. Many of the other results were omitted from the sample, so strong results are more common in it than they were.
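Further: peak tail current of the secondary pulse compared with the same well before compound.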

The target in the assay is human ether-à-go-go-related gene (hERG) potassium channel (human, UniProt Q12809). As to the kind of experiment: primary screen, population patch clamp on CHO cells stably expressing hERG; higher = less effect of the substance.
Sequence of human ether-à-go-go-related gene (hERG) potassium channel (Q12809 whole entry, looked up): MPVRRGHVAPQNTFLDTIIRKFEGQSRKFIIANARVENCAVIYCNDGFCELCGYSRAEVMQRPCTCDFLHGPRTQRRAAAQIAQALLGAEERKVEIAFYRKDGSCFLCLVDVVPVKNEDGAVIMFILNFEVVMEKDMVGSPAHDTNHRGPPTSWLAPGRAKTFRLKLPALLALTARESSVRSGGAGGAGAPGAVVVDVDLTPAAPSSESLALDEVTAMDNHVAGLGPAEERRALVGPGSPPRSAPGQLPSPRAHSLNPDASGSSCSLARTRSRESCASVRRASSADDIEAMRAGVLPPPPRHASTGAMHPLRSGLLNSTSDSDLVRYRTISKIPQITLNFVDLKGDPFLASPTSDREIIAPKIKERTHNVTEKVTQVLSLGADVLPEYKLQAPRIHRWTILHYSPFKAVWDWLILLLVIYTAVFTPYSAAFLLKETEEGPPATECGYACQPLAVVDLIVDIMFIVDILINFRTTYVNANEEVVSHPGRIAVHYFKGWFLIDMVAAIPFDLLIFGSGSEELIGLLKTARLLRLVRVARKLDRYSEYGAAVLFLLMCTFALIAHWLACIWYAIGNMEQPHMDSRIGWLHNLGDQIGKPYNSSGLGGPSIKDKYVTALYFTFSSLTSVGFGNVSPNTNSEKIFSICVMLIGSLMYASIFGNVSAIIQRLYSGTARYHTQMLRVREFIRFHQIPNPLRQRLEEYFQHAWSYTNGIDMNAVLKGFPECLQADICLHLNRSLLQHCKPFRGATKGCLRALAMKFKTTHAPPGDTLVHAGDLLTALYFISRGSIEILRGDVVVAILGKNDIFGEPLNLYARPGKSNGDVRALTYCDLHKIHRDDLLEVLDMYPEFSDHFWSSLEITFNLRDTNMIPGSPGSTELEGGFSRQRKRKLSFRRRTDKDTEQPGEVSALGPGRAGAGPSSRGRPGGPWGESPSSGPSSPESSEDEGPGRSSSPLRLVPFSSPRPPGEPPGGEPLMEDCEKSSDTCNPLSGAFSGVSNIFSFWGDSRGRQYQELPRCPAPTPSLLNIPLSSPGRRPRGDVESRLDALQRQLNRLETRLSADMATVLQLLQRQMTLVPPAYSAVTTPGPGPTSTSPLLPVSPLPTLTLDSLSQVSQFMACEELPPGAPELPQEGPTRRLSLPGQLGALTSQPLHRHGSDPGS
Regarding `CCC1CCCN1Cn1cnc2c([nH]c3ccc(Cl)cc32)c1=O` (stereo not shown), the “hERG current change (%, negative = inhibition) at 10uM” value is -71.5%.
The result for `CN(C)S(=O)(=O)c1ccc(N2CCOCC2)c(C(=O)NCc2ccc3c(c2)OCO3)c1` reads -14.7%; that for `Cc1nn(-c2ccc(F)cc2)c(Cl)c1C(=O)OC(C)C(=O)N(C)C1CCCCC1` (stereo not shown), -59%; that for `CSc1cccc(NC(=O)OC2CCCCCCCCCCC2)c1`, 7.83%.
Under `CCCCN1C(=O)/C(=C/c2ccc(N3CCCCCC3)cc2)C(=O)NC1=S` stands -22.9%; under `CCOC(=O)c1c(CSC(=N)N)n(-c2ccccc2)c2cc(Br)c(OC(C)=O)cc12`, -77.9%; under `O=C(O)c1ccc(Cn2cnc3scc(-c4ccccc4)c3c2=O)cc1`, 20.8%.
Under `Cc1ccc(NC(=S)N2CCC(NC(=O)c3cccc(F)c3)CC2)cc1` stands -24.9%; under `CCc1nc(SCc2ccccn2)c2c(=O)n(C)c(=O)n(C)c2n1`, 0.896%.
As to `CS(=O)(=O)N1CCC(C(=O)Nc2ccc3c(c2)OCO3)CC1`, the “hERG current change (%, negative = inhibition) at 10uM” value is -7.81%.
Under `O=C(NNC(=S)Nc1ccc(Cl)c(Cl)c1)c1cccc([N+](=O)[O-])c1` stands 36%; under `CC(=O)c1cccc(S(=O)(=O)N2CCC(n3nnc4cc(F)ccc43)CC2)c1`, -63.7%.
With `CC1CCc2sc(C(=O)NCCCn3ccnc3)cc2C1` (stereo not shown), the “hERG current change (%, negative = inhibition) at 10uM” value is reported as -1.07%.
Regarding `O=C(O)C1C2C=CC(C3CC23)C1C(=O)O` (stereo not shown), the “hERG current change (%, negative = inhibition) at 10uM” value is on record as 10.6%.
`OC(CNCCc1ccccc1)COc1ccc(OCC(O)CNCCc2ccccc2)cc1` (stereo not shown): the “hERG current change (%, negative = inhibition) at 10uM” value worked out at 1.24%.
The result for `CCOC(=O)C1CCN(CC(C)(C)NS(=O)(=O)c2ccccc2)CC1` reads 11.5%.
The result for `CC(=O)c1ccc(-c2ccc(C(=O)N3CCN(c4ccc(F)cc4)CC3)o2)cc1` reads -16.7%.
`COc1ccc(/C=N/Nc2nnc(C)n2N)cc1OC(C)=O.Cl`: the “hERG current change (%, negative = inhibition) at 10uM” value was 14.3%.
Under `COc1ccc(NC(=O)NC2CC3CCCC(C2)N3Cc2ccccc2)cc1` (stereo not shown) stands -50.1%; under `O=C(Nc1ccc(S(=O)(=O)N2CCCC2)cc1)c1ccccc1`, -7.24%; under `CC(=O)c1ccc(OCC(=O)Nc2c(C)nn(-c3ccccc3)c2C)cc1`, -2.73%.
The result for `CCN(CC(=O)NCc1ccc(Cl)cc1)C(=O)c1oc2ccccc2c1C` reads -54.5%; that for `N#CC(C(=O)NC1CC1)c1nc2ccccc2nc1N1CCN(C/C=C/c2ccccc2)CC1` (stereo not shown), -58.9%.
Under `CC(=C/c1ccc(C(C)C)cc1)/C=N/NC(=O)Cn1nnnc1N` stands 17.3%.
As for `CCOc1ccc(NC(=O)CN2CCN(CC(=O)Nc3ccc(F)cc3)CC2)cc1`, the “hERG current change (%, negative = inhibition) at 10uM” value is -77.2%.
The result for `COCCNC(=O)Cn1cc(C(=S)N2CCCCC2)c2ccccc21` reads 18.7%; that for `COC(=O)c1ccc(N2CCN(C)CC2)c(NC(=O)c2sc3ccccc3c2Cl)c1`, 13.1%; that for `CCC(=O)N1CCc2cc(S(=O)(=O)CCC(=O)N3CCN(c4ccccc4)CC3)ccc21`, 3.15%.
Under `CN=C1C=C/C(=N/N=c2\ccn(O)cc2C)C=C1C` stands -32.6%; under `COC(=O)c1cc(C(=O)NNC(=O)c2ccc3c(c2)OCO3)cc([N+](=O)[O-])c1`, -7.98%; under `C[C@H](O)[C@@]1(O)CC[C@H]2[C@@H]3CC[C@@H]4C[C@H](O)CC[C@]4(C)[C@H]3CC[C@@]21C`, -0.0961%.
As to `O=C(CSc1nc2ccccc2nc1N1CCOCC1)Nc1ccccc1F`, the “hERG current change (%, negative = inhibition) at 10uM” value is -4.19%.
Under `CCn1c(C)c(C(C)=O)c(N2CCN(c3cccc(Cl)c3)CC2)nc1=S` stands -27.6%; under `Cc1cc(NS(=O)(=O)c2ccc(NC(=O)c3c(F)c(F)c(F)c(F)c3F)cc2)nc(C)n1`, 4.63%; under `COCc1cc(C)nc(SCC(=O)Nc2ccc3c(c2)OCCO3)c1C#N`, 13.4%.
The result for `O=C1N[C@@H](Cc2cn(S(=O)(=O)c3ccccc3)c3ccccc23)C(=O)N[C@H]1Cc1ccccc1` reads 14.9%; that for `CCCN(CCC)S(=O)(=O)c1ccc2c(c1)CCCN2C(C)=O`, -47.2%.
Under `CN(CC1CCOCC1)C(=O)CC1C(=O)NCCN1Cc1ccc(Cl)c(F)c1` (stereo not shown) stands 10.4%; under `CC1CN(C(=O)COC(=O)c2ccc(Cl)nc2)CC(C)O1` (stereo not shown), 6.41%; under `CCOc1ccccc1C(=O)NCCNC(=O)c1ccccc1OCC`, -2.01%.
Take `CC(C)(C)c1nc2c(Br)cc(Br)cc2c(=O)o1`: the “hERG current change (%, negative = inhibition) at 10uM” value is on record as 18.9%.
Under `CCn1c(SCc2ccc(OC)c(F)c2)nc2ccccc2c1=O` stands 23.4%; under `Cc1c(C(O)CN2CCC(C(N)=O)CC2)c2ccccc2n1C` (stereo not shown), -3.73%.
Consider `CC(CCC(=O)Nc1nncs1)C(=O)O` (stereo not shown), for which the “hERG current change (%, negative = inhibition) at 10uM” value is -6.61%.
Under `CCCCC(=O)Nc1cc(N(C)C)nc2ccccc12` stands -66.3%.
The result for `COc1ccc(CNCC(O)(c2ccccc2)c2ccccc2)cc1OC` reads -60%; that for `COc1cc(Cl)ccc1OCc1cc(C(=O)N(C)CC2CCCCO2)no1` (stereo not shown), -18.7%; that for `O=C(CSc1ccc2nnc(-c3ccccn3)n2n1)Nc1nccs1`, -27.6%.
Under `COc1ccc(C(=O)Nc2nc3ccccc3[nH]2)cc1S(=O)(=O)N1CCOCC1` stands -70.1%; under `COC(=O)N/N=C/c1cn(CCCOc2ccccc2)c2ccccc12`, -4.14%; under `CCc1nc(N=Nc2c(O)[nH]c3ccccc23)c2c3c(sc2n1)CCC3`, 13.7%.
Consider `O=C(c1cc(-c2ccncc2)nc2ccc(Cl)cc12)N1CCN(Cc2ccc3c(c2)OCO3)CC1`, for which the “hERG current change (%, negative = inhibition) at 10uM” value worked out at -46.7%.
The result for `CN(C)C1=NC[C@H](Cc2ccccc2)N1CC1CCCCC1` reads -14.6%; that for `Cc1ccc(NC(=S)N2CCN(S(=O)(=O)c3ccccc3)CC2)cc1C`, 11.6%.
Turning to `Cc1cccc(Oc2nc(CN3CCOCC3)nc3sc4c(c23)CCCC4)c1`, the “hERG current change (%, negative = inhibition) at 10uM” value is listed as -29.7%.

For the origin of these results see article PMC4336329 (PLoS ONE, 2015).
